Source: the supplement of paper PMC10849652
Targets with a hit are over-represented here; the source holds about 7,900 in all. About 0.6% of all pairs of compound and target were hits.

compound: CN1CCc2c(c3ccccc3n2Cc2ccc(C(=O)NO)cc2)C1 [Tubastatin A]; assay: log2 fold change, soluble protein after heating vs DMSO (PISA); higher = thermal stabilisation; K562 cells, 10 uM, 30 min; active = over 0.2 and 3.5 SD of the protein, either way, in both replicates (recomputed)
Method in brief: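 For each measurement, 10 μM compound was applied for 30 min to K562 cells at 2×10^6 cells/mL. Aliquots were heated for 3 min across 48°C-58°C, pooled, and extracted in PBS with 0.5% NP-40 at 4°C; the supernatant after 21,000xg for 90 min was soluble protein. This was quantified by TMTpro 16plex LC-MS/MS with channel sums equalised, and thermal stability was reported relative to control samples from duplicates, on a log2 fold-change scale.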

Sequence of UniProt Q04446 (Q04446 whole entry, looked up): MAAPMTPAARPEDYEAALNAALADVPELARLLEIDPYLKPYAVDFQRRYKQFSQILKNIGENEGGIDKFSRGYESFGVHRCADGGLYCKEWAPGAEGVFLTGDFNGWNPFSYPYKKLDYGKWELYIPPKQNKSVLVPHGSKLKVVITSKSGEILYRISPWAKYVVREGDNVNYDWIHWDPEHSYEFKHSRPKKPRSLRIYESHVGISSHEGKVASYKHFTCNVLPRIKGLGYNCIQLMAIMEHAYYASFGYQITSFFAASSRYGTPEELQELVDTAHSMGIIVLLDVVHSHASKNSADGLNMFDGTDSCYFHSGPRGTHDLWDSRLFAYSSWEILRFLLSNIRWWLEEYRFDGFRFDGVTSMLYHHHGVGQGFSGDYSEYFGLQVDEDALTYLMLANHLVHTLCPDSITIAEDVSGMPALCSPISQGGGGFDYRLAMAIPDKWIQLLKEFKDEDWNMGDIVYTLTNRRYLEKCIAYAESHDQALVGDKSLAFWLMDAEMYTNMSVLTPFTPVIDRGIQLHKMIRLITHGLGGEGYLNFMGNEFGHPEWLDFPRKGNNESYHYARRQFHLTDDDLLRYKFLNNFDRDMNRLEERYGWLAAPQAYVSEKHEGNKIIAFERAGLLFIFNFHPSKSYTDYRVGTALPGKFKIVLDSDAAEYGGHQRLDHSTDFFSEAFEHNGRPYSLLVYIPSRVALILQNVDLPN
Sequence of UniProt Q9Y324 (Q9Y324 whole entry, looked up): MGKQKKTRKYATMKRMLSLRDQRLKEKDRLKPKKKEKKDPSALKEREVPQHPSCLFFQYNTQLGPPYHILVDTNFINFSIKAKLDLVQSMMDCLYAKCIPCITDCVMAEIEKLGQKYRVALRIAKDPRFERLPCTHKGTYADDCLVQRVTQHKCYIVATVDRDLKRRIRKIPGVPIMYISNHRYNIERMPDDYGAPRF
Sequence of UniProt Q5SSJ5 (Q5SSJ5 whole entry, looked up): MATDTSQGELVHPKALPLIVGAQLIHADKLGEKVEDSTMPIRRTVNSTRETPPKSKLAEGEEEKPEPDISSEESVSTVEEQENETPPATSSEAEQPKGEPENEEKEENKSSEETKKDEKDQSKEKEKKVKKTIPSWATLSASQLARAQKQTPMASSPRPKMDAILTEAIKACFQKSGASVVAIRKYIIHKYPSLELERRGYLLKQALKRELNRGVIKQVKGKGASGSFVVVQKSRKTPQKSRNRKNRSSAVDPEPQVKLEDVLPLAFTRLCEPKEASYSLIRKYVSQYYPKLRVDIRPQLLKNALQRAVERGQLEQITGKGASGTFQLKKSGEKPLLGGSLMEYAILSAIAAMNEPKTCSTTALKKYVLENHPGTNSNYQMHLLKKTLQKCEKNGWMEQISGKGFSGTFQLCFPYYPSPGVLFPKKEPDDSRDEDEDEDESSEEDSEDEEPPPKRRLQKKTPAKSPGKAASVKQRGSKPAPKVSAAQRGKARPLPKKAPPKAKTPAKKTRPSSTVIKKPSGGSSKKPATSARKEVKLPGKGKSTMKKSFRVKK
Sequence of UniProt P30711 (P30711 whole entry, looked up): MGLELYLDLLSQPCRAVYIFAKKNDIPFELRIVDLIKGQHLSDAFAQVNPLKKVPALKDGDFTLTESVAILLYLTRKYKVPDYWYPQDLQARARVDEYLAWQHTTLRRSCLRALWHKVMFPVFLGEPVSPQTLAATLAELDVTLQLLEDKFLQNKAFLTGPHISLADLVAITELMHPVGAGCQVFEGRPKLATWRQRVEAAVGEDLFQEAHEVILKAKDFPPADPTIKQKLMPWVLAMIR
Sequence of UniProt P50213 (P50213 whole entry, looked up): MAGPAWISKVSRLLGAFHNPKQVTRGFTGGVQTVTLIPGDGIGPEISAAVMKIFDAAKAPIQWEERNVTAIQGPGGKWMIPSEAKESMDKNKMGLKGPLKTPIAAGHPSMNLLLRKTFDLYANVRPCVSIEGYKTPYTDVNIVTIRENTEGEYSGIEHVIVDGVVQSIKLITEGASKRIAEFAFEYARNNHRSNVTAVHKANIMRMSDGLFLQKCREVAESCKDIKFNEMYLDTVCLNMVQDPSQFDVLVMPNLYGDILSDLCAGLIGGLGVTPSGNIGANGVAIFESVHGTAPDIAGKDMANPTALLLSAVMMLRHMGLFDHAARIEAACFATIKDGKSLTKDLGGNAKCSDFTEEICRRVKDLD
Sequence of UniProt O94925 (O94925 whole entry, looked up): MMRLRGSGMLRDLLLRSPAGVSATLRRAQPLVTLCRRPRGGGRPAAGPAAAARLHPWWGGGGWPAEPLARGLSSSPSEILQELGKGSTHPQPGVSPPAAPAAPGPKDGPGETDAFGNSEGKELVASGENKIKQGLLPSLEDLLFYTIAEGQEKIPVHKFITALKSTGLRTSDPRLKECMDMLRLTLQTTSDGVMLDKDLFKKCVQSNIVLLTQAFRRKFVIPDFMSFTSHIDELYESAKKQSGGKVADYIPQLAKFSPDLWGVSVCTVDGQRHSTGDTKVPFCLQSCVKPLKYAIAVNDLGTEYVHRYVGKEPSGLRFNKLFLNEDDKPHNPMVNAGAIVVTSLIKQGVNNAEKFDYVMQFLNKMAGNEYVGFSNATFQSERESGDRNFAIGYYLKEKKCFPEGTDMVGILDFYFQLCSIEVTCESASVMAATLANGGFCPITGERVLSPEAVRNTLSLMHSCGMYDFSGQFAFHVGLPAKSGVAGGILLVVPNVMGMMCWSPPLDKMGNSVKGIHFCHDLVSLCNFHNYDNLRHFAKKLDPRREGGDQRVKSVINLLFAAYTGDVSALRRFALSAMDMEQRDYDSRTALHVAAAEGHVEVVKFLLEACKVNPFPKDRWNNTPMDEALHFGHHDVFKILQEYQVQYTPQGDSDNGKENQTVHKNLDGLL
Sequence of UniProt O60725 (O60725 whole entry, looked up): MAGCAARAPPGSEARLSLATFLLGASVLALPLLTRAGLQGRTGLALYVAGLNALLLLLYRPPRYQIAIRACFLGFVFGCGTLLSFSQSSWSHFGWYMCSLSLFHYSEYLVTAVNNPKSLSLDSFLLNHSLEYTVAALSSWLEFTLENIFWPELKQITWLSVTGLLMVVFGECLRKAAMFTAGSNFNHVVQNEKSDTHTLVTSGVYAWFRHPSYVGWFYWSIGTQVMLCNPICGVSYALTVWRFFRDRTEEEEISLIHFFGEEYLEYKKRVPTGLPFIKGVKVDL
Sequence of UniProt O15117 (O15117 whole entry, looked up): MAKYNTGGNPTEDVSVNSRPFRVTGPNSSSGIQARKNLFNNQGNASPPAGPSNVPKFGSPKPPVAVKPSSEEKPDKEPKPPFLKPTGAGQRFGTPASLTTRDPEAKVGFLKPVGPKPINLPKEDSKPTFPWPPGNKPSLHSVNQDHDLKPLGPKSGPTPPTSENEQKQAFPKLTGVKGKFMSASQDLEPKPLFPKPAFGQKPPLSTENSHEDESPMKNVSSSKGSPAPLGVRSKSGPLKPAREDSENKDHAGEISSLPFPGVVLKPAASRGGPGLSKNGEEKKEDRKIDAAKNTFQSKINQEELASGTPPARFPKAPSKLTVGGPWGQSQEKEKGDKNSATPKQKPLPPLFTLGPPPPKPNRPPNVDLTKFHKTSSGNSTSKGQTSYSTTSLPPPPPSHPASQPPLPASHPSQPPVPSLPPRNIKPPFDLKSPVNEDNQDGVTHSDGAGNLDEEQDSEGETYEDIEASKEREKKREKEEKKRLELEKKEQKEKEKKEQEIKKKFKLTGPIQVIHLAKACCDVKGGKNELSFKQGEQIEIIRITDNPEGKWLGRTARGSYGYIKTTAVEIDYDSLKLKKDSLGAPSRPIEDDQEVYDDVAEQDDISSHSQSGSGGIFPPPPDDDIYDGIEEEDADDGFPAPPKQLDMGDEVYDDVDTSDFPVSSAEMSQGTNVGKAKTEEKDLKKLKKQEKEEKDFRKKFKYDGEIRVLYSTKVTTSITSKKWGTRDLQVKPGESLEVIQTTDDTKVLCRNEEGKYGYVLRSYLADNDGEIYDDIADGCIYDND
Sequence of UniProt P52655 (P52655 whole entry, looked up): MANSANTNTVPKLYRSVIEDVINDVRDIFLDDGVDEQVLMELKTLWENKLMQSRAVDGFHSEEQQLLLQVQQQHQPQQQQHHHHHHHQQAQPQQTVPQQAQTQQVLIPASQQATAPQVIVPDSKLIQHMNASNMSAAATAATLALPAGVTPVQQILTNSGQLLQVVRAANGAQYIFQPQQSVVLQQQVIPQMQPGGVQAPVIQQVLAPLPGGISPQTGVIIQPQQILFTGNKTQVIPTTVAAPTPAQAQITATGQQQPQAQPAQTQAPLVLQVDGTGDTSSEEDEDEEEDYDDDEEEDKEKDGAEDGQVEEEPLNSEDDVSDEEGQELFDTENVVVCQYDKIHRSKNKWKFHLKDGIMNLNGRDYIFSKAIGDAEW
Sequence of UniProt P21695 (P21695 whole entry, looked up): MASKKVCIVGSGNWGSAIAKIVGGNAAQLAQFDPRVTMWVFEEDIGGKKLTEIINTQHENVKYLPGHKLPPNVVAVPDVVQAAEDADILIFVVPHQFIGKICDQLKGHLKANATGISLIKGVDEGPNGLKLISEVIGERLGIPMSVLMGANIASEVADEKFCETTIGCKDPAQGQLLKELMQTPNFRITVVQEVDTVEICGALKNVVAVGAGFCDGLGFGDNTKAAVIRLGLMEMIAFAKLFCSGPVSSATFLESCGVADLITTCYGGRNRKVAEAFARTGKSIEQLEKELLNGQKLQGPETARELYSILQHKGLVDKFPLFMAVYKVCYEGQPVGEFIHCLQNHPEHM
Sequence of UniProt Q13227 (Q13227 whole entry, looked up): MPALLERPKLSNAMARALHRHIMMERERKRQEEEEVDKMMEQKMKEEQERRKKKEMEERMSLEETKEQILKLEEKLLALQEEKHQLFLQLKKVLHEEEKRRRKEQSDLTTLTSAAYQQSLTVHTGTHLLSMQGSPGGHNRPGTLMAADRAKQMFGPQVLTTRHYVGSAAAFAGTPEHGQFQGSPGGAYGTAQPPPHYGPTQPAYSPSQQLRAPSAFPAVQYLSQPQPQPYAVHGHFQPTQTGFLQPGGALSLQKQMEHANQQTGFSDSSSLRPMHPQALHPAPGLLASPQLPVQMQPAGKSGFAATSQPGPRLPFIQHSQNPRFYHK

log2 fold change, inactive:
IDH3A isoform 2 (UniProt P50213) 0.138, HP1BP3 (UniProt Q5SSJ5) 0.06, GLS isoform 3 (UniProt O94925) 0.14, GPD1 (UniProt P21695) -0.027, FAT2 (UniProt Q9NYQ8) 0.144, GREB1 (UniProt Q4ZG55) 0.264, FBXO9 (UniProt Q9UK97) -0.003, GSTT1 (UniProt P30711) 0.015, GOLGA8R (UniProt I6L899) 0.253, GNL3 (UniProt Q9BVP2) 0.304, GTF2A1 (UniProt P52655) 0.003, HSPA8 (UniProt E9PN89) -0.018, GPS2 (UniProt Q13227) 0.033, FCF1 (UniProt Q9Y324) 0.07, FYB1 isoform 3 (UniProt O15117) -0.018, GBE1 (UniProt Q04446) 0.055, ICMT (UniProt O60725) -0.065, HNRNPUL1 (UniProt M0R247) -0.054, GOPC (UniProt Q9HD26) 0.177, HNRNPK isoform 3 (UniProt P61978) 0.034, HDAC10 (UniProt Q969S8) 0.458, FAT1 (UniProt Q14517) -0.031
